A3A deaminase = inhibitors of human APOBEC3A DNA deaminase | P31941 | recombinant A3A, FAM/TAMRA ssDNA deamination fluorescence | inhibition, % at 20 µM | 330,000 compounds, 0.41% hits;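 active = at least 40% inhibition at 20 µM here, with at most 30% in a related deaminase screen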
Target sequence (P31941 whole entry, looked up): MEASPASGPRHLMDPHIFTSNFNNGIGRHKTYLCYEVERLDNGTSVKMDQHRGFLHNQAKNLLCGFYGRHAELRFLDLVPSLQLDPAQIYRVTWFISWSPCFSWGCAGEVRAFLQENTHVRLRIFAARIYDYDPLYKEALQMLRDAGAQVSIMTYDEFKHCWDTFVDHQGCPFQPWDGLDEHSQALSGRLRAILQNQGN
VLA-4 inh = inhibition in a human VLA-4 binding assay; AID 2557; inhibition, % (about 7 µM as worked out from the volumes in the protocol); 330,000 compounds, 0.2% hits; VLA-4 expressing cells, ligand binding flow cytometry; P13612; in the data active = inhibition above about 50%
GRK2 inh = human GRK2 inhibition via aptamer displacement. bead flow cytometry, FAM-aptamer displacement from GRK2. inhibition of aptamer binding, % at 10 µM. 330,000 compounds, 0.59% hits. AID 488847;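 active = inhibition of aptamer binding above 40%, roughly 3 SD of noise, on plates passing a quality check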;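 also: median bead fluorescence of bound FAM aptamer so fluorescent compounds give negative values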
A3G deaminase = inhibitors of human APOBEC3G DNA deaminase | recombinant A3G, ssDNA deamination FAM/TAMRA fluorescence | 330,000 compounds, 0.28% hits | Q9HC16 | AID 493012 | inhibition, % at 20 µM;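 active = inhibition of at least 40% at 20 µM, with no more than 30% in the related APOBEC3A deaminase screen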
Target sequence (Q9HC16 whole entry, looked up): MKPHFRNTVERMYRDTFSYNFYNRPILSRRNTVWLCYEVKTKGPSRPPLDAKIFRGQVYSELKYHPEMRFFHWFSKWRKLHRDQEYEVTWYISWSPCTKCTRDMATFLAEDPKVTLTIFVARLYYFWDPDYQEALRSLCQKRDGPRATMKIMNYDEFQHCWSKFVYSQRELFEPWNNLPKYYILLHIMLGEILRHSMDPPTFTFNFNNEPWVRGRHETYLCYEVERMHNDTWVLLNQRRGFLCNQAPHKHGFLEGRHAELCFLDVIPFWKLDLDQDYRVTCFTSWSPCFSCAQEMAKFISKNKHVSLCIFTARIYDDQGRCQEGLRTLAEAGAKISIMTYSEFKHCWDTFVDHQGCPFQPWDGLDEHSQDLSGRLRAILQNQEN
GRK2 CP1 = confirmation of human GRK2 inhibitors displacing RNA aptamer | bead-bound GRK2, FAM-aptamer displacement, flow cytometry | shares compounds with GRK2 inh | AID 504451 | 2,000 compounds, 4% hits | aptamer displacement, % at 10 µM;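 active = aptamer displacement above 40%, near three times the noise of non-fluorescent compounds, on plates passing quality checks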;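 also: negative values mostly reflect intrinsic compound fluorescence rather than true enhancement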
Aptamer quench 1 = fluorescent aptamer quenching in GRK2 counter-screen dose response. shares compounds with GRK2 inh. Fluorescent RNA aptamer beads, flow cytometry; hits give high values. fluorescence change (kMESF span), kMESF (concentration not given with the values). 110 tested, under 10 active. AID 504521;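 active = compounds whose bead fluorescence drops by more than 37 kMESF across the dose range, marking them as dye quenchers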
Aptamer quench SP = quenches fluorescent RNA aptamer, GRK2 hit artifact | fluorescence response (% of DMSO), % at 10 µM | 2,000 tested, under 10 active | shares compounds with GRK2 inh | Carboxyfluorescein RNA aptamer on beads, flow cytometry quenching; hits give low values;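 active = compounds that quench the bead-bound fluorescent RNA probe, cutting fluorescence to under half of the solvent control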;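 also: counterscreen run without GRK2 so only probe quenching by compound is measured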
GRK2 CP2 = human GRK2 inhibition confirmation, cherry pick 2; AID 504782; shares compounds with GRK2 inh; inhibition of aptamer binding, % at 10 µM; bead-bound GRK2, FAM-aptamer displacement, flow cytometry; 360 tested, under 10 active;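 active = inhibition of aptamer binding above 40%, about triple the noise seen with nonglowing compounds, on plates passing quality control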;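 also: negative values mostly come from compounds that fluoresce themselves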
Aptamer quench 2 = quenches fluorescent RNA aptamer, GRK2 hit artifact | shares compounds with GRK2 inh | change in fluorescence (kMESF span), kMESF (concentration not given with the values) | 25 tested, under 10 active | Streptavidin beads, FAM-RNA aptamer fluorescence quenching, flow cytometry;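 active = compounds quenching the bead-bound labeled aptamer, with fluorescence dropping by more than 37 kMESF over the dose range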
FAM quench SP = quenches fluorescent RNA aptamer, GRK2 hit artifact. 360 tested, under 10 active. carboxyfluorescein RNA aptamer beads, flow cytometry quenching; hits give low values. fluorescence response vs DMSO, % at 10 µM. shares compounds with GRK2 inh;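 active = response vs DMSO under 50%, meaning signal dropped by over half, treated as fluorescence quencher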;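 also: labelled aptamer on streptavidin beads without GRK2 as a quench counter-screen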
FAM quench PS1 = aptamer fluorescence quenching in GRK2 powder counter-screen. shares compounds with GRK2 inh. Bead-bound FAM RNA aptamer fluorescence quenching, flow cytometry; hits give low values. fluorescence ratio to DMSO, % at 11.1 µM. 35 tested, under 10 active;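 active = compounds that dim the fluorescent label, raw bead signal shifting by over 33 units between lowest and highest dose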
Of the large screens only hits and unclear results are named; the others gave an inactive call (follow-up assays come after a bar, where shown). Hits are enriched below; roughly 1.4% of the tested compounds scored in any of these assays.

COc1ccc(CC(=O)Nc2ccc(-c3nc4cc(C)ccc4o3)c(O)c2)cc1OC	GRK2 inh 71.0 | GRK2 CP1 inactive | Aptamer quench SP inactive
CC(=O)c1ccc(NC(=O)COC(=O)CCN2C(=O)c3cccc([N+](=O)[O-])c3C2=O)cc1	none
CN(C)C(=O)c1cn(CCC#N)nc1-c1ccc2ccccc2c1	none
CCCCOC(=O)n1c(=O)oc2ccccc21	none
CCc1cccc(NC(=O)CCS(=O)(=O)c2ccc(Br)cc2)c1	GRK2 inh 93 | GRK2 CP1 73 | Aptamer quench 1 inactive | Aptamer quench SP inactive | Aptamer quench 2 inactive
Cc1ccc(Cn2ccc(NC(=O)c3cc(C)on3)n2)cc1	none
CCOc1ccc(N2CC(C(=O)Nc3nnc(CC)s3)CC2=O)cc1 (stereo not drawn)	none
CCOCCCNC(=O)CCc1ccc(-n2cnc3cccnc32)cc1	none
CN(C(=O)Cc1c(C(=O)O)n(C)c2ccccc12)c1ccc(Cl)cc1	none | GRK2 CP1 inactive | Aptamer quench SP inactive
C=CCOc1ccc2ccccc2c1CNn1c(C)n[nH]c1=S	GRK2 inh 78 | GRK2 CP1 inactive | Aptamer quench SP inactive
CCNC(=S)/C(=C(/[O-])c1ccc([N+](=O)[O-])cc1)[n+]1ccccc1	none
CCCCCc1cccnc1	GRK2 inh 64 | GRK2 CP1 inactive | Aptamer quench SP inactive
COc1ccc(-c2csc(NC(=O)CN3C(=O)NC4(CCCC4)C3=O)n2)cc1	none
O=C(NC(NC1CCS(=O)(=O)C1)C(Cl)(Cl)Cl)c1ccc(Br)cc1 (stereo not drawn)	none
O=C(CCCN1C(=O)CCC1=O)Nc1ccc(Br)cc1F	none
O=C(Cn1c(COc2ccccc2)nc2ccccc21)Nc1cccc(Cl)c1	GRK2 inh 100 | GRK2 CP2 inactive | FAM quench SP inactive
CCOCCc1nnc(NC(=O)C2CC(=O)N(c3ccc(OCC)cc3)C2)s1 (stereo not drawn)	GRK2 inh 93 | GRK2 CP1 inactive | Aptamer quench SP inactive
O=C(CCN1C(=O)C2CC=CCC2C1=O)N1CCN(c2ccccn2)CC1 (stereo not drawn)	none
Cc1csc(NC(=O)CN(C)S(=O)(=O)c2cccc3cccnc23)n1	none
Cc1ccc2nc(-c3ccccn3)c(Nc3ccccc3C)n2c1	GRK2 inh 84 | GRK2 CP1 inactive | Aptamer quench SP inactive
Cc1ccccc1C1c2[nH]c3ccccc3c2C[C@H]2C(=O)N(C3CC3)CC(=O)N12 (stereo partly drawn)	none
O=C(c1ccc2c(=O)n(CCc3ccccc3)c(=O)[nH]c2c1)N1CCN(c2ccccc2)CC1	GRK2 inh 88 | GRK2 CP1 inactive | Aptamer quench SP inactive
COC(=O)[C@H](CCSC)NC(=O)Nc1ccc(C)cc1	none
CN1C(c2ccc(F)cc2)=CS/C1=C(\C#N)c1nnc2n1-c1ccccc1SC2	none
COc1ccc(CNC(=O)C2CC=CCC2C(=O)O)cc1OC (stereo not drawn)	none | GRK2 CP2 inactive | FAM quench SP inactive
CCCCCC(=O)N1CC2(CC(c3cccc(NC(=O)COc4ccc(Cl)cc4)c3)=NO2)C[C@@H]1C(N)=O (stereo partly drawn)	none | GRK2 CP2 inactive | FAM quench SP inactive
COc1ccc(Cl)cc1C(=O)Nc1cccc(-c2ccc3nncn3n2)c1	GRK2 inh 60.0 | GRK2 CP1 inactive | Aptamer quench SP inactive
Cc1ccc(S(=O)(=O)Cc2ccc(C(=O)NCCCN3CCCC3=O)o2)cc1	none
CC1CCCC(NC(=O)COC(=O)c2cc(S(=O)(=O)N3CCOCC3)ccc2F)C1C (stereo not drawn)	GRK2 inh 60 | GRK2 CP1 inactive | Aptamer quench SP inactive
CCn1c(C)nnc1SCC(=O)Nc1ccccc1OC	none
COc1ccc(CCNC(=O)C(=O)NCC2OCCN2S(=O)(=O)c2cc(F)ccc2F)cc1OC (stereo not drawn)	GRK2 inh 78.0 | GRK2 CP1 inactive | Aptamer quench SP inactive
O=C(c1ccccc1)c1cccc(C(=O)c2ccccc2)c1	none
CCOC(=O)c1ccc(N2C(=O)C3CCCN3C2=S)cc1 (stereo not drawn)	GRK2 inh 42.0 | GRK2 CP2 inactive | FAM quench SP inactive
NNC(=O)Cn1c(COc2ccc(Cl)cc2)nc2ccccc21	none
CCCCCC(=O)Nc1cccc(C2=NOC3(C2)C[C@H](C(N)=O)N(C(=O)CCCCC)C3)c1 (stereo partly drawn)	none
CCOC(=O)c1ccccc1NC(=O)Cc1c(C(=O)O)n(C)c2ccccc12	GRK2 inh 50 | GRK2 CP1 inactive | Aptamer quench SP inactive
Cc1cc(C)cc(NC(=O)COC(=O)COc2ccc(N(C)S(=O)(=O)c3cccs3)cc2)c1	GRK2 inh 41 | GRK2 CP1 inactive | Aptamer quench SP inactive
CC(C)(C)C(=O)OCc1nc(-c2ccc(Cl)cc2)cs1	none
CC(=O)c1ccc(NC(=O)CCS(=O)(=O)c2ccc3c(c2)n(C)c(=O)c(=O)n3C)cc1	GRK2 inh 48 | GRK2 CP1 inactive | Aptamer quench SP inactive | GRK2 CP2 inactive | FAM quench SP inactive
Cc1ccc(NC2=C/C(=N/S(=O)(=O)c3cccs3)c3ccccc3C2=O)cc1C	none (no result: A3A deaminase, A3G deaminase)
O=C(Nc1ccc(F)cc1)Nc1ccccc1C(=O)NCCN1CCNC1=O	none
COc1cccc2sc3ccc(NCCC4CCCN4C)cc3c(=O)c12 (stereo not drawn)	none
CN1C(=O)C(C)(C)c2cc(S(=O)(=O)N3CCCC(C(=O)NCc4ccccc4Cl)C3)ccc21 (stereo not drawn)	none | GRK2 CP1 inactive | Aptamer quench SP inactive
COC(=O)C(Cc1ccccc1)NC(=O)CC(C)CC(=O)Nc1ccc(C)cc1 (stereo not drawn)	GRK2 inh 46 | GRK2 CP1 inactive | Aptamer quench SP inactive
COC(=O)c1ccc(NC(=O)CCS(=O)(=O)c2ccc(Br)cc2)cc1	GRK2 inh 58 | GRK2 CP1 inactive | Aptamer quench 1 inactive | Aptamer quench SP inactive | Aptamer quench 2 inactive | FAM quench PS1 inactive
c1ccc(C2Nc3ccccc3Oc3ccccc32)cc1 (stereo not drawn)	GRK2 inh 52 | GRK2 CP1 inactive | Aptamer quench SP inactive
CCOC(=O)c1oc2c(C)c(O)ccc2c(=O)c1-c1nncn1-c1ccccc1	GRK2 inh 75 | GRK2 CP1 inactive | Aptamer quench SP inactive
O=C(CCSCCC(=O)N1CCCC1)N1CCCC1	GRK2 inh 45 | GRK2 CP1 inactive | Aptamer quench SP inactive
COc1cc(C(=S)N2CCOCC2)cc(OC)c1OC(=O)Cc1ccc(F)cc1	none
